Source: PubChem BioAssay (NCI)
About 79,000 compounds went through this panel and 15% of them were active in at least one assay; those are over-represented in the sample as a whole. Cut-off read from the data, not from the text of the source: active = growth inhibition above about 70%; inactive = the rest.

Tests used:
[1] = NCI Yeast Anticancer Drug Screen. Data for the rad50 strain (AID 155);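 note: 0% = growth of vehicle-only cultures of the same strain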; conditions: S. cerevisiae rad50 strain growth inhibition; at 50.0 µM; active compounds read high
Outline: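 Inhibition values express reduced yeast growth in compound-treated cultures relative to vehicle-treated controls.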

[2] = NCI Yeast Anticancer Drug Screen. Data for the mec2-1 strain (AID 157); conditions: S. cerevisiae mec2-1 strain, at 50.0 µM, active compounds read high
Outline: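 Growth inhibition is read against vehicle-treated controls after compound exposure of the mec2-1 yeast strain, which is defective in DNA damage repair or cell cycle control.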

[3] = NCI Yeast Anticancer Drug Screen. Data for the sgs1 mgt1 strain (AID 161);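 note: 0% = growth of cultures given vehicle only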; conditions: S. cerevisiae sgs1 mgt1 strain, at 50.0 µM, active compounds read high
Outline: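 Growth of a repair-deficient yeast mutant was monitored after compound treatment and expressed as inhibition relative to vehicle-treated cultures.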

[4] = NCI Yeast Anticancer Drug Screen. Data for the cln2 rad14 strain (AID 165);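 note: 0% = growth equal to vehicle treated cultures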; conditions: S. cerevisiae cln2 rad14 strain, at 50.0 µM, active compounds read high
Outline: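 Growth inhibition, relative to vehicle-treated controls, is the read-out. The test organism is a yeast strain with defined genetic alterations, cln2 rad14.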

[5] = NCI Yeast Anticancer Drug Screen. Data for the bub3 strain (AID 167); conditions: S. cerevisiae bub3 mutant strain, at 50.0 µM, active compounds read high
Outline: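 Steps: expose the mutant yeast strain to compound; grow alongside vehicle-treated cultures; measure growth; express inhibition against the vehicle cultures.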

[6] = NCI Yeast Anticancer Drug Screen. Data for the mlh1 rad18 strain (AID 175); conditions: S. cerevisiae mlh1 rad18 strain growth inhibition; at 50.0 µM; active compounds read high
Outline: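 Cells of a genetically altered yeast strain, deficient in DNA damage repair, were treated with compound. Their growth was then compared with that of vehicle-treated cultures to give inhibition.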

Measured: growth inhibition

Cc1ccc(N)c(S(=O)(=O)O)c1
inactive: [1] -4.85% | [2] 4.35% | [3] 0.75% | [4] -53.9% | [5] 8.85% | [6] -13.2%

COC(=O)c1ccccc1C(=O)c1c(C)cc(C)cc1C
inactive: [1] 13.8% | [2] 28.2% | [3] 34.1% | [4] -64% | [5] 46.9% | [6] 50.3%

O=C(O)C1CSC(c2ccccc2)N1 (centres undefined)
inactive: [1] 1.95% | [2] -12.8% | [3] -4.35% | [4] 3% | [5] -5.55% | [6] 2.55%

Cc1ccc(C)c2c1CCC2=O
inactive: [1] 3.9% | [2] 3.85% | [3] 13.8% | [4] -19.2% | [5] 3.85% | [6] 13.3%

CCCCCC#CC(=O)O
inactive: [1] -3.05% | [2] -3.95% | [3] -8.05% | [4] 17.9% | [5] -7.3% | [6] 19.4%

COc1ccc2c(Cl)cc(NC(=O)Nc3c(C)cccc3C)nc2c1
inactive: [1] 5.8% | [2] 1.15% | [3] 13.9% | [4] 6.65% | [5] 21.1% | [6] 7.2%

CC(=O)/C(C)=N\OC(=O)Nc1ccccc1
inactive: [1] 1.2% | [2] -8.2% | [3] -2.65% | [4] -7% | [5] 9.4% | [6] -9.95%

N#C/C(=C\c1ccc(C#N)cc1)C(=O)c1ccccc1
inactive: [1] 10.5% | [2] 0.95% | [3] 16.4% | [4] 19% | [5] 9.95% | [6] 18.9%

Cc1cc(C)cc(OCC(=O)O)c1
inactive: [1] 16.6% | [2] 10.2% | [3] -10.6% | [4] -41% | [5] -4.45% | [6] 3.4%

Cc1cc(CC(=O)NCCO)n(CCO)c(=O)c1
inactive: [1] -7.85% | [2] -21.5% | [3] 6.55% | [4] 6.25% | [5] -2.7% | [6] -2.9%

CCC(=O)Oc1ccc2ccccc2c1
inactive: [1] 49.4% | [2] 32.8% | [3] 28.5% | [4] 14.8% | [5] 17.4% | [6] 29.8%

CCCOCc1cn[nH]n1
inactive: [1] -9.7% | [2] 5.25% | [3] 8.3% | [4] -8.85% | [5] -8.95% | [6] -2.35%

Cc1ccc2nc(N)nnc2c1
inactive: [1] -5.9% | [2] -34.1% | [3] 3.9% | [4] 20.8% | [5] -17.1% | [6] -3.15%

CN(C)c1ccc(/C=C/C(=O)c2ccc(NC(N)=O)cc2)cc1
inactive: [1] -8.35% | [2] 1.9% | [3] -4.5% | [4] -51.6% | [5] -18% | [6] -8%

COc1nc(Nc2cccc(C(F)(F)F)c2)nc(OC)n1
inactive: [1] 8.5% | [2] -8% | [3] 15.4% | [4] 7.9% | [5] 23.2% | [6] 6.25%

O=S1(=O)c2ccccc2Oc2ccccc21
inactive: [1] -26.2% | [2] -19.4% | [3] -23.7% | [4] 16.6% | [5] 3.4% | [6] -14.6%

CC(C)C(C)(C)C(=O)C(C)(C)C(C)(C)C
inactive: [1] -12.2% | [2] -2.65% | [3] -9.7% | [4] -35.5% | [6] 7.95%

COc1cc(OC)c2cc(C(=O)c3ccc(C#N)cc3)c(=O)oc2c1
inactive: [1] 17% | [2] -12.1% | [3] 25.1% | [4] 31% | [6] 32.2%

C=CCNC(=S)N/C=C(/C(=O)c1ccccc1)c1ccccc1
inactive: [1] -53.6% | [2] -23.8% | [3] -45.2% | [4] -31.5% | [6] -53.6%

O=C1NCC2CCCC1C2 (centres undefined)
inactive: [1] 6.5% | [2] -8.15% | [3] -9.3% | [4] -40.9% | [5] -13.4% | [6] 1.7%

CCCCCCCCCCC(=O)CCCCCCCCCC
inactive: [1] 7.15% | [2] -12.2% | [3] 8.1% | [4] 16.8% | [6] 7.05%

CCOC(=O)C(C#N)=C1CCN(C)CC1
inactive: [1] 8.45% | [2] -4.75% | [3] -0.75% | [4] 10.2% | [6] -5.6%

O=C(Nc1cccc(Cl)c1)c1ccc(Cl)cc1Cl
inactive: [1] 1.95% | [2] 5.85% | [3] 2.2% | [4] -48.5% | [6] 0.1%

NCCCN1CCCC1=O
inactive: [1] -20.1% | [2] -21.3% | [3] -14.8% | [4] 1.8% | [6] -15.1%

C=C(C)COc1ccc(C(C)(C)C)cc1
inactive: [1] 18.1% | [2] 16.7% | [3] 11.1% | [4] 8.1% | [5] 17.6% | [6] 12%

CCOC(=O)C1(N)CCCCC1
inactive: [1] 10.3% | [2] 0.45% | [3] 11.1% | [4] -9.85% | [5] 13% | [6] 11.8%

COC1(OC)C2(Cl)C(Cl)=C(Cl)C1(Cl)C1COCC12 (centres undefined)
inactive: [1] -48% | [2] 17.5% | [3] -40.2% | [4] 12.8% | [6] -8.6%

COC1C(=O)CCC2(CO2)C1(O)C1(C)OC1CCC(C)C (centres undefined)
inactive: [1] -27.1% | [2] -42.4% | [3] -18.5% | [4] -3.85% | [5] -16.1% | [6] -4.55%

Cc1ccc(S(N)(=O)=O)cc1Cl
inactive: [1] 10.1% | [2] -20.1% | [3] 13.2% | [4] 5.8% | [6] 16.6%

CC(=O)OC/C(C)=C\CC(C)COC(C)=O (centres undefined)
inactive: [1] -9.25% | [2] 3.35% | [3] 14.4% | [4] 2.4% | [6] -0.75%

CC(=O)c1cccc(O)c1
inactive: [1] 5.8% | [2] -8.85% | [3] 6.65% | [4] 1.1% | [6] 17.7%

CCOc1ccncc1[N+](=O)[O-]
inactive: [1] 5.5% | [2] 13.1% | [3] 3.25% | [4] -7% | [6] 5%

C[C@H](CCC[C@H](C)OS(=O)(=O)c1ccccc1)OS(=O)(=O)c1ccccc1
inactive: [1] 9.3% | [2] -3.9% | [3] 5.85% | [4] 4.55% | [6] -16.6%

CC1(C)C2CCC1(C)C1(C2)OCCS1 (centres undefined)
inactive: [1] 24.8% | [2] -5.25% | [3] 1% | [4] 11.2% | [5] 1.05% | [6] -7.65%

Oc1ccc(CCC2CCNc3ccccc32)cc1 (centres undefined)
inactive: [1] 0.35% | [2] -1.85% | [3] -14.2% | [4] -11.7% | [6] -3.9%

O=C(O)CC1=CCCCC1
inactive: [1] 23.4% | [2] -21.6% | [3] 0.9% | [4] 10.2% | [6] 6.9%

Cc1ccc(/C=N/NC(N)=S)s1
inactive: [1] 24.9% | [2] 1.9% | [3] 49.1% | [4] -41.5% | [5] -12.8% | [6] 48.5%

CSc1nsc(N)n1
inactive: [1] -13.3% | [2] 2.5% | [3] -4.2% | [4] -26.9% | [6] 20.7%

c1ccc(Nc2ccccn2)nc1
inactive: [1] -10.2% | [2] -13.8% | [3] -21% | [4] -87.8% | [6] -24.6%

S=CN1CCCCC1
inactive: [1] -25.1% | [2] -16.2% | [3] -7.8% | [4] -2.4% | [5] -23.8% | [6] -8.75%

CC(=O)NNC(=S)N/C=C/c1c(C)ccc([N+](=O)[O-])c1[N+](=O)[O-]
inactive: [1] -24.5% | [2] -35% | [3] -28.4% | [4] -31.9% | [5] -36% | [6] -2.8%
